Assay results from PubChem BioAssay.
Activity calls are given as the source filed them. Unless noted, the rule behind the calls is not given here.

Columns and labels:
[1] = system: Wnt5a (protein binding on small-molecule microarray); experiment: small molecules binding Wnt5a protein – biophysical, small-molecule microarray, 635/667 nm fluorescence, primary screen (AID 1142); settings: 635 nm fluorescence, higher = more signal;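 note: fluorescence read at 667 nm with signal to noise per printed feature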
[2] = ATP-based viability of Huh7 replicon cells – cell-based, CellTiter-Glo luminescence, basal, 48 h, cytotoxicity control for HCV replication inhibitor project, primary screen (AID 1143); settings: higher = more signal, called active from +8 up or from −8 down;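 note: Huh7 hepatoma cells carrying a hepatitis C replication reporter with no stimulus; test concentration not given here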
[3] = Pseudomonas biofilm growth suppression – PAO1 strain, BacTiter-Glo luminescence, LB-PBS, primary screen (AID 1144); settings: P. aeruginosa PAO1 biofilm, 12 h, higher = more signal
[4] = basal CRE-LacZ reporter activity in PC12 – cell-based, unstimulated, primary screen (AID 1145); settings: no forskolin, luminescence, 4.5 h, higher = more signal, called active from +8 up or from −8 down
[5] = forskolin-driven CRE-LacZ activity in PC12 – cell-based, CRE-LacZ reporter, forskolin-stimulated, primary screen (AID 1146); settings: luminescence, 4.5 h, higher = more signal, called active from +8 up or from −8 down;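 note: PC12 cells with 6xCRE LacZ reporter stimulated by forskolin 10 µM; beta-galactosidase reporter signal reflecting CREB driven transcription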
[6] = target: Streptavidin (Streptomyces avidinii) (UniProt P22629); experiment: compounds binding control protein streptavidin – biophysical, small-molecule microarray, 635/667 nm fluorescence, artefact control for SMM compound annotation, primary screen (AID 1147); settings: higher = more signal;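 note: signal reflects streptavidin binding to arrayed compounds as a control protein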
Streptavidin (Streptomyces avidinii), sequence (P22629 whole entry, looked up): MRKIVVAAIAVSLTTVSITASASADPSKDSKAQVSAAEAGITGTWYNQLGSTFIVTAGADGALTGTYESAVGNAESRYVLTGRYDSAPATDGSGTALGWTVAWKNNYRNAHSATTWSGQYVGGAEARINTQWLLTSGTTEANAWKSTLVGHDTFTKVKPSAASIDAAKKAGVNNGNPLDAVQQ

[7] = probe aInhba binding on compound microarray – biochemical, small-molecule microarray, 635/667 nm fluorescence, primary screen (AID 1148); settings: higher = more signal;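 note: score merges 667nm spot fluorescence with signal-to-noise for antibody binding to printed compounds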
Torsin-1A (Homo sapiens) [8] = target: Torsin-1A (Homo sapiens) (UniProt O14656); experiment: TOR1A wild-type binding on microarray – cell lysate, small-molecule microarray, lysate, 635/667 nm, primary screen (AID 1149); settings: COS7 hTOR1A-WT lysate, 635 nm fluorescence, higher = more signal
Torsin-1A (Homo sapiens), sequence (O14656 whole entry, looked up): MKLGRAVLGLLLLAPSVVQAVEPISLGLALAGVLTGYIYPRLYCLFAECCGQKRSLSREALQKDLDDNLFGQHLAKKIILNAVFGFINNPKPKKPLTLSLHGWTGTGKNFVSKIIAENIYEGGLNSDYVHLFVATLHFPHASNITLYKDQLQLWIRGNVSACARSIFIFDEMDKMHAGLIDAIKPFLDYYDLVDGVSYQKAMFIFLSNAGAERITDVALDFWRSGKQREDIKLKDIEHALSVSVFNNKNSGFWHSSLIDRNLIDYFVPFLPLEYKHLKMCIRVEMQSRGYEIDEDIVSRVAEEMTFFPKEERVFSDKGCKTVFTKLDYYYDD

Torsin-1A (Homo sapiens) [9] = target: Torsin-1A (Homo sapiens) (UniProt O14656); experiment: torsin A mutant lysate binding on microarrays – cell lysate, small-molecule microarray, COS7 lysate, 635/667 nm fluorescence, primary screen (AID 1150); settings: COS7 hTOR1A mutant lysate, 635 nm fluorescence, higher = more signal;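 note: score pools 667 nm emission and signal to noise measuring lysate protein binding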
[10] = system: Sonic hedgehog protein (Shh); experiment: Sonic hedgehog microarray binding compounds – biochemical, small-molecule microarray, 635/667 nm fluorescence, primary screen (AID 1151); settings: 635 nm fluorescence, higher = more signal;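 note: Shh protein binding to compounds spotted on small-molecule microarray slides; score combines spot fluorescence intensity with signal-to-noise across triplicate slides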
[11] = optical density shifts of acrAB sulA E. coli – strain DRC41, OD650, 48 h, E. coli filamentation inducer project, primary screen (AID 1152); settings: higher = more signal, called active from +8 up or from −8 down;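 note: E. coli MC1000 strain DRC41 lacking acrAB efflux pump and sulA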
[12] = probe aLefty1 binding on compound microarray – biochemical, small-molecule microarray, 635/667 nm fluorescence, primary screen (AID 1153); settings: higher = more signal;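 note: score merges spot fluorescence with signal-to-noise ratio from the scanned slide images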
[13] = plasmodial surface anion channel blockers, osmotic lysis – cell-based, P. falciparum Indochina, OD700, 1 h, primary screen (AID 1154); settings: P. falciparum Indochina infected RBC osmotic lysis, higher = more signal, called active from +8 up or from −8 down
[14] = plasmodial surface anion channel blockers, osmotic lysis – cell-based, P. falciparum Indochina, OD700, 2 h, primary screen (AID 1155);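 note: lysis reports solute entry through the parasite surface anion channel PSAC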; settings: P. falciparum Indochina infected erythrocytes, higher = more signal, called active from +8 up or from −8 down
[15] = changes in parasitized red cell lysis, either direction – P. falciparum Indochina, OD700, 3 h, PSAC antagonist project, primary screen (AID 1156); settings: P. falciparum-infected erythrocytes, osmotic lysis, higher = more signal, called active from +8 up or from −8 down
[16] = plasmodial surface anion channel blockers, osmotic lysis – cell-based, P. falciparum Indochina, OD700, 18 h, primary screen (AID 1157); settings: P. falciparum Indochina infected erythrocytes, osmotic lysis OD700, 18 h; higher = more signal, called active from +8 up or from −8 down
[17] = S6 kinase pathway phospho-S6 level changes – cell-based, A549, cytoblot, luminescence, serum-stimulated, primary screen (AID 1158); settings: 5 h, higher = more signal;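 note: serum-stimulated A549 lung adenocarcinoma cells; signal is phosphorylated S6 detected by cytoblot immunostaining with HRP secondary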
[18] = target: NADPH oxidase 2 (Homo sapiens) (UniProt P04839); experiment: compounds shifting NOX2 Amplex Red fluorescence – cell-based, HEK293-NOX2, PMA-stimulated, NOX inhibitor project, primary screen (AID 1159); settings: 45 min, higher = more signal, called active from +8 up or from −8 down; note: test concentration not given here
NADPH oxidase 2 (Homo sapiens), sequence (P04839 whole entry, looked up): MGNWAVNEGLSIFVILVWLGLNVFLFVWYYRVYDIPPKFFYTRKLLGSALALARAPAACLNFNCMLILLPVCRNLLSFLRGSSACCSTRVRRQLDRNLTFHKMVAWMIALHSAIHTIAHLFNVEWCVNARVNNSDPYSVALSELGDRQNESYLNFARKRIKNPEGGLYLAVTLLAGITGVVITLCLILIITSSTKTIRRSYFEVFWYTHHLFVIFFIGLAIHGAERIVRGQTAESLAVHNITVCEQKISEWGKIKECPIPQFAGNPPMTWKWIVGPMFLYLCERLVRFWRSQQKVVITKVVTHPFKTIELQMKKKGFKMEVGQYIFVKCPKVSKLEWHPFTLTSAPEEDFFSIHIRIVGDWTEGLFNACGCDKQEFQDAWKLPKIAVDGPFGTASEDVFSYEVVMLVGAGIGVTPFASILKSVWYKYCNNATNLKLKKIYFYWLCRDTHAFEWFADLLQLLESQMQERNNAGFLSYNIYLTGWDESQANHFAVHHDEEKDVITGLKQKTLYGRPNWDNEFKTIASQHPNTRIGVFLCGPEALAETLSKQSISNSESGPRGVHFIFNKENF

[19] = target: NADPH oxidase 4 (Homo sapiens) (UniProt Q9NPH5); experiment: compounds shifting NOX4 Amplex Red fluorescence – cell-based, HEK293-NOX4, tetracycline-induced, NOX inhibitor project, primary screen (AID 1160); settings: HEK293-NOX4, Amplex Red H2O2 fluorescence, 45 min; higher = more signal, called active from +8 up or from −8 down
NADPH oxidase 4 (Homo sapiens), sequence (Q9NPH5 whole entry, looked up): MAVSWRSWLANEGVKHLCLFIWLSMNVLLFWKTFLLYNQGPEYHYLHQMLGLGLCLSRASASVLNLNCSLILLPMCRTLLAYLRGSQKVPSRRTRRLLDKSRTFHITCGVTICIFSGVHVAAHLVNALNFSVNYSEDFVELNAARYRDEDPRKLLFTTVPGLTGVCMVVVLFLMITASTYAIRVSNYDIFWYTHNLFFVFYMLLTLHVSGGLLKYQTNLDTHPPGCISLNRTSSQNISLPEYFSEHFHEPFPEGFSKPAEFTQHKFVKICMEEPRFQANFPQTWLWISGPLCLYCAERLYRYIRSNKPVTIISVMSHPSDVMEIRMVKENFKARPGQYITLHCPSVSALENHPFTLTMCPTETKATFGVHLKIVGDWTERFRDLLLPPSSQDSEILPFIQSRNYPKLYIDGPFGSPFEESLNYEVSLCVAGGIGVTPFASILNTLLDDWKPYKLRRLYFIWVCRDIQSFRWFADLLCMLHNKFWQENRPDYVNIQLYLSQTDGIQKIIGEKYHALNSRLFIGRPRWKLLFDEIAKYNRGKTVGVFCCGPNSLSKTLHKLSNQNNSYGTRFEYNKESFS

[20] = target: NADPH oxidase 5 (Homo sapiens) (UniProt Q96PH1); experiment: compounds shifting NOX5 Amplex Red fluorescence – cell-based, HEK293-NOX5, NOX inhibitor project, primary screen (AID 1161); settings: HEK293-NOX5, ionomycin, 45 min, higher = more signal
NADPH oxidase 5 (Homo sapiens), sequence (Q96PH1 whole entry, looked up): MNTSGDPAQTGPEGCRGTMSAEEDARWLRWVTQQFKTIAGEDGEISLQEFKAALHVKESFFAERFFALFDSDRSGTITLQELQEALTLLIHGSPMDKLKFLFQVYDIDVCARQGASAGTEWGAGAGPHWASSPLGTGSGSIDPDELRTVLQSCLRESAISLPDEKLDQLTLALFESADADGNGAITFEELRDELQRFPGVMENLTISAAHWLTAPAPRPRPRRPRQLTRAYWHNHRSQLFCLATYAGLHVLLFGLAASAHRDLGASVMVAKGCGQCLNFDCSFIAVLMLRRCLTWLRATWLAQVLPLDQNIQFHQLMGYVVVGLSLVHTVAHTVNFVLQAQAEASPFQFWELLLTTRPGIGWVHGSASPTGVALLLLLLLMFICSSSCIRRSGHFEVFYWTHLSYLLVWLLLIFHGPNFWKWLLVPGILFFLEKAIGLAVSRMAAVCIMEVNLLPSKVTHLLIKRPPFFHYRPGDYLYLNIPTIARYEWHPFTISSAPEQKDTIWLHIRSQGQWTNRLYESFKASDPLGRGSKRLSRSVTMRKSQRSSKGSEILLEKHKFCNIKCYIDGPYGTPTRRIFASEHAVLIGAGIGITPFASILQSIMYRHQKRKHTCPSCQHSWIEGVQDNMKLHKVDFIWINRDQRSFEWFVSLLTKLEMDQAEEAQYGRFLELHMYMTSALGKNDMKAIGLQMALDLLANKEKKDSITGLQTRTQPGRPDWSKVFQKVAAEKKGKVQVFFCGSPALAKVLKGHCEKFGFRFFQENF

| Structure (SMILES) | composite z-score [1] | z-score [2] | z-score [3] | z-score [4] | z-score [5] | composite z-score [6] | composite z-score [7] | composite z-score (Torsin-1A (Homo sapiens) [8]) | composite z-score (Torsin-1A (Homo sapiens) [9]) | composite z-score [10] | z-score [11] | composite z-score [12] | z-score [13] | z-score [14] | z-score [15] | z-score [16] | z-score [17] | z-score [18] | z-score [19] | z-score [20] |
| --- | --- | --- | --- | --- | --- | --- | --- | --- | --- | --- | --- | --- | --- | --- | --- | --- | --- | --- | --- | --- |
| CCCCC=C[C@@H](NC(=O)Oc1cccc(C(F)(F)F)c1)c1ccccc1 | 1.61 | -3.46 (inactive) | -0.721 (inactive) | 0.201 (inactive) | 0.0897 (inactive) | 1.84 | 0.996 | 0.961 | 0.947 | -0.629 | -2.63 (inactive) | 1.29 | 2.41 (inactive) | 0.278 (inactive) | 0.247 (inactive) | -1.17 (inactive) | 1.31 | -3.82 (inactive) | -3.48 (inactive) | -2.98 |
| CCCC=C(CCC)[C@@H](NS(=O)(=O)c1cccs1)c1ccc(C(=O)OC)cc1 | 0.247 | -3.88 (inactive) | 0.276 (inactive) | 0.201 (inactive) | 0.91 (inactive) | 1.37 | 0.16 | -0.0907 | 0.647 | -0.168 | -1.35 (inactive) | 0.133 | 1.19 (inactive) | 0.0633 (inactive) | 1.28 (inactive) | 0.567 (inactive) | -1.13 | -0.547 (inactive) | -3.59 (inactive) | 0.708 |
| O=C1C2C=CC(C(O)c3c(F)cccc3Cl)N(Nc3ccccc3)C2C(=O)N1c1ccccc1 (stereo not given) | 0.422 | -0.165 (inactive) | -0.48 (inactive) | 0.0535 (inactive) | -0.0349 (inactive) | 1.1 | 0.153 | 0.463 | 0.836 | -0.104 | -0.0623 (inactive) | 0.547 | 18.7 (active) | 3.73 (inactive) | 0.419 (inactive) | 1.93 (inactive) | -0.458 | -1.69 (inactive) | -3.01 (inactive) | -2.42 |
| COCCCN1C(=O)[C@@]2(c3ccc([N+](=O)[O-])cc3)CC(=O)N(C3CCCCC3)[C@@H]2c2ccc(CO)cc21 | -0.0976 | -0.253 (inactive) | 0.0798 (inactive) | -0.761 (inactive) | -0.593 (inactive) | -0.226 | -0.214 | 0.0116 | -0.289 | 1.41 | -0.0972 (inactive) | -0.35 | -0.141 (inactive) | -0.063 (inactive) | -0.382 (inactive) | 0.0583 (inactive) | -0.495 | -2.14 (inactive) | -1.3 (inactive) | -0.379 |
| CC1CC/C=C\[C@H]2OC34C=CCN(c5ccc(Cl)cc5)C(=O)[C@H]3N(CCO)C(=O)[C@]4(C)C2C(=O)O1 (stereo not given in full) | -0.642 | -0.901 (inactive) | 0.43 (inactive) | 0.87 (inactive) | -0.217 (inactive) | -0.561 | -0.128 | -0.433 | -1.01 | -0.317 | -0.209 (inactive) | -0.485 | 2.73 (inactive) | 0.402 (inactive) | 0.0852 (inactive) | 0.382 (inactive) | 1.13 | 1.66 (inactive) | 0.741 (inactive) | 3.16 |
| COCCCNC(=O)[C@@]1(Cc2ccccc2N=[N+]=[N-])N=C(c2ccc(OCCCO)cc2)O[C@H]1c1ccccc1N=[N+]=[N-] | 0.266 | -4.63 (inactive) | -0.557 (inactive) | 0.834 (inactive) | -0.803 (inactive) | 1.14 | 0.3 | 0.328 | 1.05 | -0.319 | -0.439 (inactive) | 0.302 | 28.8 (active) | 25.2 (active) | 2.41 (inactive) | 5.91 (inactive) | 0.621 | -2.05 (inactive) | 0.518 (inactive) | -2.22 |
| O=C1[C@H]2C=C(Br)[C@H](C[C@@H]2OCCCCO)[C@@]12CO2 | -0.0251 | 0.722 (inactive) | 0.56 (inactive) | 0.22 (inactive) | 0.533 (inactive) | 0.0247 | 0.104 | 0.411 | 0.53 | 0.31 | -1.11 (inactive) | 0.0911 | 1.31 (inactive) | 0.317 (inactive) | 1.17 (inactive) | -0.0393 (inactive) | -0.401 | 0.45 (inactive) | 0.602 (inactive) | 0.188 |
| COc1ccc(CCN2C(=O)[C@@]3(Cc4ccccc42)c2ccccc2C(=O)N(Cc2ccccc2C(F)(F)F)[C@H]3c2ccc(CO)cc2)cc1 | 0.268 | -4.12 (inactive) | -1.41 (inactive) | -0.554 (inactive) | -0.361 (inactive) | -0.228 | -0.208 | 0.208 | 0.087 | 1.9 | -0.262 (inactive) | -0.201 | 0.074 (inactive) | -1.13 (inactive) | -1.87 (inactive) | -2.07 (inactive) | 1.85 | -1.4 (inactive) | -2.08 (inactive) | -2.04 |
| C=C/C=C/[C@H]1C(=C)CN([C@@H](Cc2ccccc2)C(=O)OC)[C@@H]1[C@H](O)Cc1ccccc1 | -0.224 | -0.123 (inactive) | 0.0605 (inactive) | 5.75 (inactive) | 0.794 (inactive) | -0.663 | -0.0736 | -1.74 | -1.4 | 0.122 | 0.297 (inactive) | -0.239 | 1.09 (inactive) | 0.804 (inactive) | -0.207 (inactive) | 0.257 (inactive) | -0.344 | -0.66 (inactive) | -0.432 (inactive) | -0.723 |
